Screens from PubChem.
ST2 inh – inhibitors of human ST2 (IL1RL1) binding to IL-33; AlphaLISA ST2-Fc/biotin-IL-33 interaction, 1 h; actives 2.3% (n = 78,000); inhibition, % for hits at 17 µM; Q01638; in the data active = inhibition above about 30%
Target sequence (Q01638 whole entry, looked up): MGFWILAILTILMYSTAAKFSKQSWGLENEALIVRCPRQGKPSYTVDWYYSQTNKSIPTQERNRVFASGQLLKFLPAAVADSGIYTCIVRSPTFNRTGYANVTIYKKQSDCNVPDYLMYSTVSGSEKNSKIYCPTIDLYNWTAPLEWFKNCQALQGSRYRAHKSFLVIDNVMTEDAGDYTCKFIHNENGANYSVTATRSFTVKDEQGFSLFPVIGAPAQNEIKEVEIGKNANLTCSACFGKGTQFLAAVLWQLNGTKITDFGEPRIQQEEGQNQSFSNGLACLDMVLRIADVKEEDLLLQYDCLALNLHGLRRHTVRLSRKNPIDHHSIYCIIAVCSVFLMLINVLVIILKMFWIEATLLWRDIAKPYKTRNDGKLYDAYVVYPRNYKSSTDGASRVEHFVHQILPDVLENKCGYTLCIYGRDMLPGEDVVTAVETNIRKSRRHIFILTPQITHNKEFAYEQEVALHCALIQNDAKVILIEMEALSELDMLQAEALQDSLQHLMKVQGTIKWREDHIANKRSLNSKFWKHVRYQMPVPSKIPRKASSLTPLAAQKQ
A number is an active result; i = inactive. Shown is part of a subset that was picked to be rich in hits.

SMILES | ST2 inh
COc1ccc(C(=O)/C=C(\C)c2ccc(OC)cc2)cc1 | 43%
Cc1nc(CN2CCN(Cc3nc(-c4ccccn4)no3)CC2)cs1 | i
Cc1cccc(Cc2c(C)nc3nc(SCC(=O)NCc4ccc5c(c4)OCO5)nn3c2C)c1 | i
CN1CCC2(CC1)CN(C(=O)C1C(=O)NCC1c1ccccc1)CCN2C (centres undefined) | i
O=C(O)CCC(=O)Nc1ccc(I)cc1 | i
CN1CCN(CC(=O)N2CCCc3c2c(=O)oc2ccc(OCc4ccccc4)cc32)CC1 | 39%
Cc1ccccc1C(=O)Nc1nnc(Cc2ccccc2F)s1 | i
CCC(N)C12C[C@@H]3C[C@@H](CC(O)(C3)C1)C2 (some centres undefined) | i
CC1=NN(c2cccc(Br)c2)C(=O)/C1=C/c1ccc(-c2ccc3c(c2)C(=O)OC3)o1 | i
C=CCN1C(=O)/C(=c2/sc3nc4ccccc4n3c2=O)c2ccccc21 | 31%
CC12CC(NC(=O)N1c1ccc(Br)cc1)c1cc(Cl)ccc1O2 (centres undefined) | i
Cc1ccc(SCC(=O)Nc2ccc(C)c(OCc3cc(=O)n4cccc(C)c4n3)c2)cc1 | i
O=C(Nc1nc(-c2ccccn2)cs1)c1ccc(S(=O)(=O)N2CCOCC2)cc1 | i
O=[N+]([O-])c1ccc(N2CCN(c3ccccc3)CC2)c(S(=O)(=O)N2CCCCC2)c1 | 50%
CCN(CC)CCCNc1c2c(c(C#N)c3nc4ccccc4n13)CCC2 | 42%
CC(=O)c1ccc(N2CN=c3s/c(=C\c4cccc([N+](=O)[O-])c4)c(=O)n3C2)cc1 | i
Cc1cc(C)n(C)c(=O)c1C(=O)NCc1cc(CC(C)C)on1 | i
COc1ccccc1-n1c(O)c(C=Nc2ccc(C)cc2)c2ccccc2c1=O | 34.0%
COc1ccc(S(=O)(=O)Nc2ccc(NC(C)=O)cc2)cc1 | i
COc1cccc(NC(=O)N[C@H]2[C@H](O)[C@@H](N3CCN(C(C)=O)CC3)[C@@H]3OC[C@H]2O3)c1 | i
Cc1cc(OCC(=O)NC2CC(C)(C)NC(C)(C)C2)ccc1Cl | i
CCCN(CCC)S(=O)(=O)c1cccc2nonc12 | i
NNc1nc2ccccc2s1 | 68.0%
CC1CCCC(C)N1C(=O)C1c2ccccc2Oc2ccccc21 (centres undefined) | i
CC(C)(C)NC(=O)c1ccc(-c2ccccc2)cc1 | i
SMILES | ST2 inh
COc1ccc(OC)c(NC(=O)CCC(=O)Nc2ccc3nc(N4CCOCC4)cc(C)c3c2)c1 | i
Cc1ccc(S(=O)(=O)Nc2ccc(NC(=O)c3ccc(F)cc3)cc2)cc1 | i
Cc1cc(C)n(-c2nc(-c3ccccc3)cc(-c3ccccc3O)n2)n1 | i
COc1ccc(C2=NN(S(=O)(=O)c3ccccc3)C(c3cccc([N+](=O)[O-])c3)C2)cc1 (centres undefined) | i
O=C1CC2(CCN(Cc3ccc(OCc4ccccn4)cc3)CC2)CN1 | i
CCn1c(=O)c(-c2ccc3ccccc3n2)cc2cc(Br)ccc21 | 36%
O=C1c2ccccc2C(=O)C1c1ccncc1 | 99%
COc1ccc(CNC(=O)c2cc3cc4ccc(OC)cc4nc3o2)cc1 | i
COc1ccccc1N1CCN(Cc2cc(OC)c(O)c([N+](=O)[O-])c2)CC1 | i
COc1ccc(OC)c(CN2CCN(c3ccc(C(C)=O)cc3)CC2)c1 | i
O=C1CC2(CCCCC2)Oc2ccc(O)cc21 | i
Cc1cc(N2CCOCC2)nc2ccc(NC(=O)CCC(=O)N3CCCCCC3)cc12 | i
c1ccc(CN2CC[C@H](c3nnc(-c4ccccc4)o3)C2)cc1 | i
CC(=O)Nc1ccccc1/C=C/c1ccc2c(C)ccc(O)c2n1 | i
O=[N+]([O-])c1ccc(N2CCOCC2)cc1NCCCO | i
CC(C)c1ccc(NC(=O)O[C@@H]2CO[C@H]3[C@@H]2OC[C@@H]3NC(=O)Nc2cccc(C#N)c2)cc1 | i
O=C(c1ccc([N+](=O)[O-])cc1)N(c1ccccn1)c1ccccn1 | i
O=C(c1cc(=O)c2ccccc2[nH]1)N1CCOC(CCc2ccccc2)C1 (centres undefined) | i
CCn1c2ccccc2c2nnc(SCC(=O)N3CCCc4ccccc43)nc21 | i
COc1ccc(S(=O)(=O)Nc2ccc(S(=O)(=O)Nc3cc(OC)ccc3OC)cc2)cc1 | 49%
CC(C)CCNC(=O)C1(O)c2cc(Br)ccc2NC(=O)N1c1ccc(Cl)cc1 (centres undefined) | i
COc1ccccc1C=C1C(=O)OC(C)(c2ccccc2)OC1=O (centres undefined) | i
CCc1ccc(NC(=O)Cn2c(=O)n(CC3CCC(C(=O)NC)CC3)c(=O)c3sccc32)cc1 (centres undefined) | i
COc1cccc(N2C(=O)Nc3ccccc3C2(O)C(=O)NC2CCCc3ccccc32)c1 (centres undefined) | i
Cc1ccc(-n2c(SCC(=O)NCCc3ccccc3)nc3c(c2=O)SCC3)cc1 | 31%
SMILES | ST2 inh
Cc1cc(O)c(C=Nc2cccc(C(=O)O)c2)c(C)c1Cl | i
CCC(CC)C(=O)Nc1ccc(Nc2nc(C)cc(Nc3ccc(C)cc3)n2)cc1 | i
CCOc1ccc2sc(C=NCCc3ccccn3)c(O)c2c1 | i
CC1(CS(=O)CC2(C)CC2(Cl)Cl)CC1(Cl)Cl (centres undefined) | i
Oc1ccccc1C1=Nc2ccccc2N=C(c2cccc(F)c2)C1 | 30%
Nc1ccc(Br)cc1-c1nc2ccccc2[nH]c1=O | i
Cn1c(=O)[nH]c(=O)c2c1nc(CN1CCN(c3cccc(Cl)c3)CC1)n2CC(N)=O | i
CCOc1c(N2CCN(c3cc(Cl)ccc3C)CC2)c(=O)c1=O | i
CCc1c(C)nn(CC(=O)N2CCCN(C)C3(CCN(C)CC3)C2)c1C | i
O=[N+]([O-])c1cc2c(cc1C=Nc1ccc(Cl)c(C(F)(F)F)c1)OCO2 | i
CCOc1ccc(S(=O)(=O)Nc2cc(Cl)ccc2C)c2cccnc12 | i
CC1CN(CCOCCOc2ccccc2)CC(C)O1 (centres undefined) | i
NC(N)=NS(=O)(=O)c1ccc(N=Cc2cccs2)cc1 | i
O=C(Nc1cccc(C(=O)c2ccccc2)c1)c1ccc2c(c1)C(=O)N(c1nccs1)C2=O | i
Cc1ccc([N+](=O)[O-])cc1NC(=O)CCCOc1ccc(Cl)cc1 | i
N#Cc1ccc(C(=O)Nc2ccc(-c3nc4ccccc4s3)cc2)cc1 | 32%
CCOC(=O)c1c(NC(=O)c2ccc(Br)o2)sc(C)c1C | i
Cc1ccc(-c2nnc(Nc3cccc(Cl)c3)c3ccccc23)cc1S(=O)(=O)NCCO | i
COCCNC(=S)N[C@H]1C[C@H]2C(=O)NC[C@@H](CCC(=O)N3CCOCC3)N2C1 | i
O=[N+]([O-])c1cccc(C2NCCc3c2[nH]c2ccccc32)c1 (centres undefined) | i
Cc1cccc(C(=O)Nc2sc3c(c2C(=O)Nc2ccccn2)CCC(C)C3)c1 (centres undefined) | i
CC1=NN(C(=O)c2cccc(Br)c2)C(O)(c2ccncc2)C1 (centres undefined) | i
Cc1ccc(Nc2cc(C)nc(N3CCN(S(=O)(=O)c4cc(C(C)C)ccc4C)CC3)n2)cc1 | 30.0%
O=[N+]([O-])c1ccccc1S(=O)(=O)Nc1ccc(Cl)c(Cl)c1 | i
CC(C)c1ccc(C2C(C#N)=C(N)OC3=C2C(=O)CC(C)(C)C3)cc1 (centres undefined) | i
SMILES | ST2 inh
Cc1cc(N(C)C)nc(Nc2ccc(NC(=O)CCC3CCCC3)cc2)n1 | i
COc1ccccc1NC(=O)CSCc1ccccc1Cl | i
COc1ccc(NC2=CC(=NS(=O)(=O)c3ccc(C)cc3)c3ccccc3C2=O)cc1 | 92%
Cc1ccc(S(=O)(=O)N2CCN(C(=O)c3ccccc3)C2)cc1[N+](=O)[O-] | i
Cc1ccc2nc(-c3ccc(N=Cc4ccc5c(c4)OCO5)cc3O)oc2c1 | 32%
CCOc1ccc(NC(=O)c2oc3ccccc3c2NC(=O)COc2ccccc2F)cc1 | i
Cc1ccc(-n2nc(C(=O)N3CCOC(C(F)(F)F)C3)c(O)cc2=O)cc1 (centres undefined) | i
CCOC(=O)Oc1c(Cl)cc2oc(=O)sc2c1Br | 32%
O=C(c1ccccc1F)n1nnc2ccccc21 | i
